Tau fluor counter: counter-screen for tau fibril formation inhibitors; AID 1463; 280,000 compounds, 0.93% hits; Potency, µM (doses to about 57.7 µM), for inactives: at the top dose activity change, negative = decrease; tau K18 P301L Alexa594 fluorescence, heparin fibrillization; note: nearly all actives have a fitted effect of over 55% in size
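Human K18 P301L tau (15 uM unlabeled plus 0.24 uM Alexa 594-labeled, final) in 100 mM sodium acetate pH 7 was mixed with compound and 20 uM heparin and incubated 6 hr at 37 C.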
Tau fibril FP: blocks human tau fibril formation measured by polarization; P10636; K18 P301L tau heparin fibrillization, Alexa594 FP, 6 h; Potency, µM (top dose mostly 57.7 µM), without a hit: top-dose activity, negative = inhibition, usual class: inhibitors; 280,000 compounds, 0.39% hits; note: nearly all actives have a fitted effect of over 55% in size
Target sequence (P10636 561-689 P618L limits assumed): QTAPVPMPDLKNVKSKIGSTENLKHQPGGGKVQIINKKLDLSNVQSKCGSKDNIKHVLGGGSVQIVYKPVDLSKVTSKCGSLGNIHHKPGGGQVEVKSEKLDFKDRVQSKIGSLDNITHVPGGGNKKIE
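Human K18 P301L fragment (15 uM unlabeled plus 0.24 uM Alexa 594-labeled) in 100 mM sodium acetate pH 7 with compound, aggregation induced by 20 uM heparin for 6 hr at 37 C. ThT (30 uM) added for 1 hr, then Alexa 594 FP read.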
RORgamma inh: inhibitors of mouse ROR gamma transcriptional activity | Drosophila S2 Gal4-RORgamma UAS-luciferase reporter, 20 h | Potency, µM (highest dose often 53.6 µM), for inactives: at the highest dose activity change, negative = inhibition, actives largely listed as inhibitors | AID 2551 | 310,000 compounds, 5.4% hits; note: nearly all actives have a fitted effect of over 60% in size
Target sequence (P51450 whole entry, looked up, the tested form may be a part): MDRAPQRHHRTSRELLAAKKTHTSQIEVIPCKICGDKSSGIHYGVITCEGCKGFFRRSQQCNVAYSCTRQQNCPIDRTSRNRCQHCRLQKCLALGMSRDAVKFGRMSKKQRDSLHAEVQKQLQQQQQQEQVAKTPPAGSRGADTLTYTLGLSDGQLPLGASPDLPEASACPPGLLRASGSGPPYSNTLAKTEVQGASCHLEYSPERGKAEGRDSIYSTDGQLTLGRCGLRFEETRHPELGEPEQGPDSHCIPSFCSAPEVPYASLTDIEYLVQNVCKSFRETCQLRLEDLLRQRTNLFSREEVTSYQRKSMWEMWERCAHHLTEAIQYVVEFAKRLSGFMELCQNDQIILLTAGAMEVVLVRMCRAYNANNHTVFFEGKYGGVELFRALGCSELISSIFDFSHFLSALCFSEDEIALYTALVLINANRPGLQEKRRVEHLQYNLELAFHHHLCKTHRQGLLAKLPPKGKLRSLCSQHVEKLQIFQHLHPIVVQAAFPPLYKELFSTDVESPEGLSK
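In this cell-based reporter format, copper sulfate (700 uM final) drives Gal4–ROR gamma fusion expression from a metallothionein promoter in Drosophila Schneider cells; compounds preincubated 1 hr, reporter read after 20 hr at ambient temperature.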
Tau fibril ThT: inhibitors of human tau fibril formation, thioflavin T binding. P10636. recombinant tau K18 P301L (four-repeat tau fragment), heparin-induced fibrillization, ThT fluorescence. Potency, µM (series often up to 57.4 µM), inactives show at the highest dose activity, negative = inhibition, most hits filed as inhibitors. 270,000 compounds, 2.1% hits; note: nearly all actives have a fitted effect of over 55% in size
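K18 P301L tau (15 uM + 0.24 uM Alexa 594-tagged), heparin 20 uM, NaOAc pH 7, 6 h 37 C; ThT 30 uM, 1 h RT, ex 450/em 510 nm.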
Gal4-VP16 FLuc: inhibits Gal4-VP16 luciferase reporter, ROR gamma counter-screen. 310,000 compounds, 3.5% hits. Drosophila S2 Gal4-VP16 UAS-luciferase, luminescence, 20 h. Potency, µM (top dose mostly 53.6 µM), inactives show at the top dose activity, negative = inhibition, actives largely listed as inhibitors;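 note: Gal4-VP16 expression switched on by copper sulfate through the metallothionein promoter; nearly all actives have a fitted effect of over 50% in size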
Active calls of the source: *; u = inconclusive; x = no result shown; ! = not confirmed by another sample; [ ] = remark or other dose. An excerpt weighted towards active compounds, which were near 7.3% of everything screened. Calls come from the whole dose curve; as a rule, active = well fitted curve in the direction sought with a large enough effect; inconclusive = small, poorly fitted or top-dose-only effect, or another doubt; inactive = no such curve, though single readings can be large; an effect the other way counts as inactive or inconclusive. % is set by controls: 0 for no effect and ±100 for the full control effect; potency is the fitted concentration of half-maximal effect.

SMILES	Tau fluor counter	Tau fibril FP	RORgamma inh	Tau fibril ThT	Gal4-VP16 FLuc
Cc1cccc(CNc2ncnc3ccc(-c4cccc(C#N)c4)cc23)c1	-21%	-20%	u	4%	1%
C#CCOc1ccc(C2C(C(=O)OC)=C(C)NC3=C2C(=O)c2ccccc23)cc1OCC (centres undefined)	11µM*[quencher]	-4%	x	u	x
Cc1ccc2nc(-c3ccc(NC(=S)NC(=O)C(C)C)cc3)sc2c1	-22%	-6%	1.1µM*	u	2.8µM*
OC(COC(c1ccc(F)cc1)c1ccc(F)cc1)CN1CCCC(C(F)(F)F)C1 (centres undefined)	x	x	10%	x	26%
CC(/C=C1\SC(=S)N(NC(=O)c2ccncc2)C1=O)=C\c1ccccc1	u	-13%	14%	10µM*	-1%
Cc1ccc(C)n1-c1sccc1C(=O)O	-25%	u	-2%	32µM*	-8%
CCc1n[nH]c(=S)n1/N=C/c1cc(Br)c(O)c(OC)c1	-6%	4%	-7%	-14%	-7%
Oc1ccccc1-c1nnc(COc2ccc(Cl)cc2Cl)o1	-19%	1%	2.5µM*	u	4.5µM*
C[C@@]12CC[C@@H]3c4ccc(O)cc4CC[C@H]3[C@H]1C[C@@H](O)[C@H]2O	x	x	-27%[16.9 µM]	x	-3%[17 µM]
COc1ccc(NC(=S)NCc2ccc(F)cc2)cc1	x	x	7.9µM*	x	u
CCC1CCCCN1CC(=O)Nc1cc(C)c2c(=O)oc3ccccc3c2n1 (centres undefined)	3%	7%	x	-1%	x
Cc1cccc(C)c1OCC(=O)Nc1c(C(=O)c2ccccc2)oc2ccccc12	-14%	u	x	1%	x
COc1ccc(C(=O)NCCn2cc(SCC(=O)Nc3ccc(C)cc3)c3ccccc32)cc1	u	-15%	x	u	x
C/C(=N\NC(=O)C1COc2ccccc2O1)c1ccc(Cl)s1 (centres undefined)	-10%	-3%	6.3µM*	-5%	18µM*
Cc1ccccc1CN1[C@@H]2c3ccccc3C[C@@H]2OCCS1(=O)=O	x	x	20%	x	-9%
S=c1[nH]c(-c2ccc(Cl)cc2)cs1	-21%	-7%	7.1µM*	u	0%
COc1ccc(OC)c(NC(=O)CSc2ncnc3c2cnn3-c2ccccc2Cl)c1	-30%	2%	u	-20%	1.4µM*
O=C(CSc1nc2cc3ccccc3cc2[nH]1)Nc1cccc(C(F)(F)F)c1	u	3.2µM*	x	-6%	x
CCOc1cccc(C(=O)Nc2ccc(N3CCCC3)cc2)c1	x	x	u	x	-6%
COc1ccc(NS(=O)(=O)c2cc(NC(=O)c3ccccc3F)ccc2N2CCCC2)cc1	u	0%	22%	-10%	6%
O=C1NC(=S)N/C1=C/c1cccc([N+](=O)[O-])c1O	u	-8%	u	4.5µM*	-14%
N#C/C(=C\c1ccc(N2CCOCC2)c([N+](=O)[O-])c1)c1nc2ccccc2[nH]1	22µM*[quencher]	-7%	u	5µM*	u
CC(=O)N1CCN(c2csc3ccc(Cl)cc3c2=O)CC1	-10%	8%	x	u	x
O=C(COc1ccc([N+](=O)[O-])cc1)N/N=C/c1cc([N+](=O)[O-])ccc1N1CCOCC1	-26%	-3%	u	4µM*	-7%
Cc1ccc2nc(-c3ccncc3)c(Nc3ccccc3C)n2c1	-11%	9%	x	-8%	x
SMILES	Tau fluor counter	Tau fibril FP	RORgamma inh	Tau fibril ThT	Gal4-VP16 FLuc
Cc1cccc2sc(N(CCCN(C)C)C(=O)c3ccc(S(=O)(=O)N4CCc5ccccc5C4)cc3)nc12	x	x	u	x	11µM*
O=C(CCN1C(=O)/C(=C/c2ccccc2Cl)SC1=S)NC1CCCC1	x	x	-45%	x	-1%
CC(CN1C(C)CCCC1C)OC(=O)c1cccc(Br)c1 (centres undefined)	x	x	4%	x	-11%
COc1ccc2nc(N=Nc3ccc(N(C)C)cc3)sc2c1	u	-13%	14µM*	0.89µM*	1.4µM*
Cc1ccc(C)c(SCC(=O)NNC(=O)c2ccccc2)c1	x	x	-26%	x	-3%
Cc1ccc(NC(=O)Cn2c(=O)cc(-c3ccccc3)c3c(C)nn(C)c32)c(Cl)c1	0%	0%	x	6%	x
O=C(NCCc1ccccc1)C(=O)c1c(-c2ccccc2)cc2ccccn12	-13%	-1%	21%	u	5%
CCc1cc2c(Sc3nc4ccccc4s3)ncnc2s1	-9%	1%	8.9µM*	-17%	u
CCCn1c(CC)nc([N+](=O)[O-])c1S(=O)(=O)c1ccccc1	-7%	1%	7.9µM*	u	18µM*
CC1(OC(=O)c2cccs2)C(=O)C=C2C=C3CCCN3C=C2C1=O (centres undefined)	-23%[11.6 µM]	u	-7%	5µM*	-18%
CSc1cccc(Nc2cc(C(=O)NCCCN(Cc3ccccc3)C(C)C)c3ccccc3n2)c1	3.5µM*[quencher]	u	x	u	x
COC(=O)c1c(SCC(=O)NC2CCCCC2)[nH]c2ccccc2c1=O	x	x	-3%	x	-4%
COc1ccc2cc(CNc3ccc(C)cc3)c(=O)n(CC(=O)Nc3ccc(OC)c(Cl)c3)c2c1	u	u	x	3%	x
Cc1cc(C)n(CC(=O)N/N=C/c2cc(Br)cc([N+](=O)[O-])c2O)n1	4%	3%	0.63µM*	u	0.89µM*
Nc1[nH]n(-c2ccccc2)c(=O)c1N=Nc1ccc2c(c1)OCO2	10µM*[quencher]	u	u	2.2µM*	-11%
CCN(CC)CCCN1C=C2C(=O)C(C)(OC(=O)c3cccs3)C(=O)C=C2C=C1CCCC(=O)OC (centres undefined)	-1%[11.6 µM]	8%[11.6 µM]	x	5%[11.5 µM]	x
Cc1ccccc1NC(=O)c1ccc2c(c1)c(C)c(C)n2Cc1ccccc1	-7%	2%	x	-5%	x
O=C(c1cc(-c2ccc(F)cc2)on1)N1CCCC1	-22%	-2%	14µM*	u	-60%
Cn1ncc([N+](=O)[O-])c1C(=O)Nc1nc2ccccc2n1CCN1CCCCC1	-4%	3%	3.5µM*	-13%	u
Cc1ccc(NC(=O)CCNS(=O)(=O)c2ccc3[nH]c(=O)oc3c2)c(C)c1	x	x	-22%	x	1%
O=C(NC(=S)NCCc1ccccn1)c1ccccc1	4%	1%	13µM*	2%	-66%
CCc1ccc(NC(=O)C(=O)NCC(c2cccnc2)N2CCN(c3ccc(F)cc3)CC2)cc1 (centres undefined)	-4%	15%	x	-11%	x
FC(F)(F)c1ccc(Cl)c(NC(=S)N/N=C/c2ccccc2Cl)c1	-13%	-13%	2.2µM*	-4%	u
